Potency and outcome data for eight compounds are collected here from PubChem BioAssay (Tox21).

Assay [1] in a line: qHTS assay to identify small molecule agonists of the peroxisome proliferator-activated receptor delta (PPARd) signaling pathway - cell viability counter screen (AID 743211). Also: nearly all actives have a fitted effect of over 55% in size. Also: potency is read from the fitted curve at half-maximal effect. In outline: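 Multiplexed format: after the 2 h room-temperature LiveBLAzer B/G FRET step, CellTiter-Glo was added to the same wells. Luminescence after 30 min gave cell viability; compound exposure was 17 h at 37C.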

For assay [2], the target named is Peroxisome proliferator-activated receptor delta (Homo sapiens) (UniProt Q03181). In words: qHTS assay to identify small molecule agonists of the peroxisome proliferator-activated receptor delta (PPARd) signaling pathway (AID 743212; calls by dose curve). In outline: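 HEK293H UAS-bla reporter cells, human PPARd system; compounds delivered in DMSO after 5 h plating, then at 37 C. Beta-lactamase FRET read, 2 h RT substrate step.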
(In general: Quantitative high-throughput screening tests each substance at several concentrations.)

Assay [3] is described as follows: qHTS assay to identify small molecule antagonists of the peroxisome proliferator-activated receptor delta (PPARd) signaling pathway - cell viability counter screen (AID 743213). Also: nearly all actives have a fitted effect of over 50% in size. In outline:
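In this counter screen, HEK293H cells carrying a UAS-beta-lactamase reporter are co-treated with test compounds and 300 nM L165041 (final) for 17 h at 37 C; cell viability is quantified by CellTiter-Glo luminescence.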

Assay [4] is described as follows: qHTS assay to identify small molecule agonists of the farnesoid-X-receptor (FXR) signaling pathway - cell viability counter screen (AID 743218). Also: nearly all actives have a fitted effect of over 45% in size. The method in brief:
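After 16 h at 37 C with test compounds, FXR-bla HEK 293T cells were given LiveBLAzer B/G substrate for 2 h at RT and then CellTiter-Glo; luminescence was taken after 30 min.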

Assay [5] is described as follows: qHTS assay to identify small molecule antagonists of the farnesoid-X-receptor (FXR) signaling pathway - cell viability counter screen (AID 743221; active = well fitted cell-killing curve with a large enough effect in the repeat runs, not every such curve was filed as active; also: nearly all actives have a fitted effect of over 50% in size). The method in brief: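 CellTiter-Glo, 30 min RT, luminescence; same wells as the LiveBLAzer FRET read. Cells: FXR-UAS-bla HEK 293T. Treatment: compound with chenodeoxycholic acid 50 uM final, 16 h at 37 C.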
The nature of assay [6]: qHTS assay to identify small molecule agonists of the vitamin D receptor (VDR) signaling pathway - cell viability counter screen (AID 743224). Also: series mostly up to about 63 µM; nearly all actives have a fitted effect of over 50% in size. In outline:
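Here cell health was gauged by luminescent ATP detection (CellTiter-Glo, 30 min RT) in VDR-bla cells that had been incubated with test compounds for 16 h at 37C and 5% CO2.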

Assay [7] in a line: qHTS assay to identify small molecule antagonists of the vitamin D receptor (VDR) signaling pathway - cell viability counter screen (AID 743225). Also: nearly all actives have a fitted effect of over 50% in size. In outline:
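Cytotoxicity toward the VDR-bla HEK 293T line was scored by ATP-based CellTiter-Glo luminescence, read in the wells already used for the beta-lactamase readout after 16 h compound treatment under 3 nM 1-alpha,25-dihydroxyvitamin D3 stimulation.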

A short description of assay [8]: qHTS assay to identify small molecule agonists of the NFkB signaling pathway (AID 1159509; active = well fitted curve in the direction sought with a large enough effect in the signal ratio in the repeat runs, not every such curve was filed as active; the % refers to the signal ratio; also: series mostly up to about 61 µM). The method in brief:
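After overnight attachment, reporter cells received test compounds, DMSO or positive controls and were incubated 5 hr at 37 C. FRET substrate was then added for 1.5 hr at room temperature before dual-emission fluorescence reading.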

Assay [9] is described as follows: qHTS assay to identify small molecule agonists of the NFkB signaling pathway - cell viability counter screen (AID 1159515; calls by dose curve; also: series mostly up to about 61 µM; nearly all actives have a fitted effect of over 55% in size). In outline: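 5 hr compound treatment of NFkB-bla ME-180 cells (2,000/well, seeded overnight beforehand), followed by reporter substrate for 1.5 hr. CellTiter-Glo added afterward; luminescence after 30 min RT.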
Assay [10] can be described thus: qHTS assay to identify small molecule agonists of the endoplasmic reticulum stress response signaling pathway (AID 1159516; active = well fitted activation curve with a large enough effect in the signal ratio in the repeat runs, not every such curve was filed as active; the % refers to the signal ratio). The method in brief: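 Reporter HeLa cells (ESRE-beta-lactamase) underwent 5 hr compound incubation at 37 C and 5% CO2 in quantitative HTS format. Detection followed 2 hr of FRET substrate loading at room temperature.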
Assay [11] is described as follows: qHTS assay to identify small molecule agonists of the endoplasmic reticulum stress response signaling pathway - cell viability counter screen (AID 1159517; calls by dose curve). The method in brief: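 Cells, HeLa ESRE-bla; density, 1,500/well; dosing, 5 hr at 37 C, 5% CO2; readout, CellTiter-Glo luminescence after 30 min RT.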
Assay [12] is described as follows: qHTS assay to identify small molecule antagonists of the retinoid-related orphan receptor gamma (ROR-gamma) signaling pathway - cell viability counter screen (AID 1159520). Also: nearly all actives have a fitted effect of over 50% in size. Also: potency is read from the fitted curve at half-maximal effect. The method in brief:
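Cytotoxicity was read from cellular ATP (CellTiter-Glo luminescence) after 16 hr at 37 C with 1 uM doxycycline induction. The inducer was added 2 hr after compound transfer to Tet-on ROR gamma CHO cells.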

Assay [13] concerns the target Nuclear receptor ROR-gamma (Homo sapiens) (UniProt P51449). The experiment in a line: qHTS assay to identify small molecule antagonists of the retinoid-related orphan receptor gamma (ROR-gamma) signaling pathway (AID 1159521; also: nearly all actives have a fitted effect of over 50% in size; also: potency is read from the fitted curve at half-maximal effect). In outline: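 Readout: ONE-Glo luciferase luminescence, 30 min at room temperature. System: Tet-on RORγ CHO, RORE-LUC. Sequence: compound 2 h, doxycycline 1 uM final, 16 h at 37 C.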

The nature of assay [14]: qHTS assay to identify small molecule agonists of the AP-1 signaling pathway - cell viability counter screen (AID 1159525; calls by dose curve; also: nearly all actives have a fitted effect of over 55% in size). The method in brief: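 Luminescent ATP readout (Cell Titer Glo, 30 min RT), normalised to DMSO and tetra n-octyl ammonium bromide controls. Cells were ME-180 AP-1-bla in 0.5% dialyzed FBS Opti-MEM, with a 5 h, 37 °C compound exposure.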
Assay [15] in a line: qHTS assay to identify small molecule agonists of the AP-1 signaling pathway (AID 1159526; calls by dose curve).
Assay [16] deals with Peroxisome proliferator-activated receptor delta (Homo sapiens) (UniProt Q03181). In words: qHTS assay to identify small molecule antagonists of the peroxisome proliferator-activated receptor delta (PPARd) signaling pathway (AID 743215; active = well fitted inhibition curve with a large enough effect in the signal ratio in the repeat runs, not every such curve was filed as active; the % refers to the signal ratio;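 also: cells stimulated with agonist L165041 at 300 nM final during compound exposure; series mostly up to about 62 µM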). In outline:
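With L165041 present at 300 nM final, compounds were incubated 17 h at 37 C on PPARd UAS-bla HEK293H cells. A FRET-based beta-lactamase substrate was then applied for 2 h at room temperature and fluorescence intensity recorded.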

The target in assay [17] is Vitamin D3 receptor (Homo sapiens) (UniProt P11473). In words: qHTS assay to identify small molecule agonists of the vitamin D receptor (VDR) signaling pathway (AID 743222; calls by dose curve). In outline:
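VDR-bla cells were seeded, left 4 h, treated with compounds in DMSO for 16 h, incubated 2 h at RT with B/G FRET substrate, and read for fluorescence.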

The target is the same in assay [18]. In words: qHTS assay to identify small molecule antagonists of the vitamin D receptor (VDR) signaling pathway (AID 743223; active = well fitted inhibition curve with a large enough effect in the signal ratio in the repeat runs, not every such curve was filed as active; the % refers to the signal ratio). In outline: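 After VDR-bla cells are plated and left 4 h at 37C, DMSO-dissolved compounds and 3 nM (final) calcitriol agonist are added. Incubation continues 16 h at 37C; FRET beta-lactamase substrate then develops 2 h at room temperature.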

In assay [19] the target is Bile acid receptor (Homo sapiens) (UniProt Q96RI1). The experiment in a line: qHTS assay to identify small molecule antagonists of the farnesoid-X-receptor (FXR) signaling pathway (AID 743217; active = well fitted inhibition curve with a large enough effect in the signal ratio in the repeat runs, not every such curve was filed as active; the % refers to the signal ratio). In outline:
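In this cell-based antagonist screen, inhibition of CDCA-driven (50 uM final) UAS-beta-lactamase expression in HEK 293T cells was measured by FRET fluorescence following 16 h compound exposure at 37 °C.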

Assay [20] has the same target. The experiment in a line: qHTS assay to identify small molecule agonists of the farnesoid-X-receptor (FXR) signaling pathway (AID 743220; active = well fitted activation curve with a large enough effect in the signal ratio in the repeat runs, not every such curve was filed as active; the % refers to the signal ratio). In outline:
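Beta-lactamase reporter under UAS control in GeneBLAzer FXR HEK 293T cells (5000/well) measured with LiveBLAzer FRET substrate after 2 h at room temperature. Compound exposure lasted 16 h at 37C.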

Values joined by “and” are separate entries in the source; they are usually repeats but may differ in a detail not shown here. Equal values may be shown once. Inconclusive results are not listed. More than one record can exist for a structure, and the calls need not agree. Active and inactive are the calls of the source. Unless noted, calls follow the shape of the dose curve; as a rule, active = well fitted curve in the direction sought with a large enough effect in the repeat runs; inconclusive = weak or mixed curves; inactive = no such curve, though single readings can be large; an effect the other way counts as inactive or inconclusive.

Sequence of Peroxisome proliferator-activated receptor delta (Homo sapiens) (Q03181 whole entry, looked up): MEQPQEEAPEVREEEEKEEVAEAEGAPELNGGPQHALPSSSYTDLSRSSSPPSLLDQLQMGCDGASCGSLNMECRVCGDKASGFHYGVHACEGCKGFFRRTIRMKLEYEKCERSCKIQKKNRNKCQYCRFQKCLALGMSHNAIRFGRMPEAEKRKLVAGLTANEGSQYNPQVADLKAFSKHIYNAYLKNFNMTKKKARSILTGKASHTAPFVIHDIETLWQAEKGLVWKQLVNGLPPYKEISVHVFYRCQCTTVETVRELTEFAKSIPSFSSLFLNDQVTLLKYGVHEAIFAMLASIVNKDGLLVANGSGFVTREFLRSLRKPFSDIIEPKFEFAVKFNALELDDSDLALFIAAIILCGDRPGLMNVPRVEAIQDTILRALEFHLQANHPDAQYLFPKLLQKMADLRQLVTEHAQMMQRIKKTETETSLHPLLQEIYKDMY
Sequence of Vitamin D3 receptor (Homo sapiens) (P11473 whole entry, looked up): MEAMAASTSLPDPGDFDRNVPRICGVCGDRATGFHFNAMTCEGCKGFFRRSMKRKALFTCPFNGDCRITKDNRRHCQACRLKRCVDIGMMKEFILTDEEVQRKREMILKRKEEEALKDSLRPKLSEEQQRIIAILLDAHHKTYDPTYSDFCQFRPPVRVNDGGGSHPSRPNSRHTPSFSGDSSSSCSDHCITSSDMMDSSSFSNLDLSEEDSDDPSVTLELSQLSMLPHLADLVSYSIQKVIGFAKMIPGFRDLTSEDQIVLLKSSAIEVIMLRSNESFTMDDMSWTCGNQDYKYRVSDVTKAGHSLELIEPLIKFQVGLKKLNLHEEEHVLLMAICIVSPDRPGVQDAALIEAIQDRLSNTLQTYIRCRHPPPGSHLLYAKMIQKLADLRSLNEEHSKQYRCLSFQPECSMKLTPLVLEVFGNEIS
Sequence of Bile acid receptor (Homo sapiens) (Q96RI1 whole entry, looked up): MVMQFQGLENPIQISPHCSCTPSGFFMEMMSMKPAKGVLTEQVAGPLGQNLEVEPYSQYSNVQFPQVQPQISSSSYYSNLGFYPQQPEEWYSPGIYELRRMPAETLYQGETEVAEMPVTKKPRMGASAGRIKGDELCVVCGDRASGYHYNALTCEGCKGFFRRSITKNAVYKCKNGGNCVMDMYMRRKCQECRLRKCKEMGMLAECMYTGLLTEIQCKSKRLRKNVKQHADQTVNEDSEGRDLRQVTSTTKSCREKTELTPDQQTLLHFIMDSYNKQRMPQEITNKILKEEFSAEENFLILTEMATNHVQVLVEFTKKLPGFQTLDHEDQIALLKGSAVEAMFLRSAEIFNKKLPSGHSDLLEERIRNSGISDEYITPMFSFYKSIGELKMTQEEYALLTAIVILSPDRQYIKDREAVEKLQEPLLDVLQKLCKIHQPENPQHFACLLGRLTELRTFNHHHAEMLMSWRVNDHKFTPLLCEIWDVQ

On to `C=CCc1ccc(OC)cc1`, for which the Potency entry in [1], in assay [2], in [3], in assay [4], in assay [5] and in [6] was “inactive” in each case. Besides, the Potency result in [7], in assay [9], in assay [11], in assay [12], in [13] and in assay [14] was “inactive” each time. Also, the outcome in [8], in assay [10] and in assay [15] was inactive.
Take `O=C(CCl)c1ccccc1`: the Potency entry in assay [1], in assay [2], in assay [3], in [16], in assay [4] and in assay [5] was “inactive” throughout. The Potency result in assay [6], in assay [7], in [9], in [11] and in assay [14] was “inactive” each time. Moreover, the result in [17], in assay [18], in [8], in [10] and in assay [15] was inactive. Besides, the Potency entry in [12] was “inactive and 61.1 µM (active)”; in assay [13], “inactive and 54.5 µM (active)”.
For `CC(C)=CC1C(C(=O)OCc2coc(Cc3ccccc3)c2)C1(C)C` (configuration not stated), the Potency result in assay [1], in assay [2], in assay [3], in assay [16], in assay [19] and in [4] was “inactive” each time. Moreover, the Potency result in [5], in [6], in assay [9], in assay [11], in [12] and in assay [14] was “inactive” throughout. For the same compound, the compound was called inactive in assay [20], in assay [17], in assay [18], in assay [8], in assay [10] and in assay [15]. The Potency in assay [13] is 48.6 µM (active).
Consider `CCCCC(CC)COC(=O)c1ccc(C(=O)OCC(CC)CCCC)c(C(=O)OCC(CC)CCCC)c1` (configuration not stated), for which the Potency result in assay [1], in assay [2], in [3], in assay [16], in [4] and in [5] was “inactive” in each case. Besides, the Potency entry in assay [6], in assay [9], in assay [11], in [12], in assay [13] and in [14] was “inactive” in each case. In addition, the compound was classed as inactive in assay [17], in assay [18], in assay [8], in assay [10] and in assay [15].
In the case of `CCC(C)c1cc([N+](=O)[O-])cc([N+](=O)[O-])c1O` (configuration not stated), the Potency result in assay [1], in assay [3], in assay [16], in assay [19], in assay [4] and in [5] was “inactive” each time. The Potency entry in [6], in [7], in assay [9], in assay [11], in assay [12] and in assay [14] was “inactive” throughout. For the same compound, the outcome in [20], in assay [17], in assay [18], in assay [8], in [10] and in assay [15] was inactive. The Potency result in assay [13] was “inactive and 7.7 µM (active)”.
On to `Cc1ccc(OP(=O)(Oc2ccc(C)cc2)Oc2ccc(C)cc2)cc1`, for which the Potency result in assay [1], in [2], in [3], in assay [16], in assay [4] and in assay [5] was “inactive” each time. Besides, the Potency entry in assay [6], in [7], in [9], in [11], in [12] and in assay [14] was “inactive” in each case. Also, the compound was classed as inactive in assay [17], in assay [18], in [8], in [10] and in [15]. For the same compound, the Potency in assay [13] is 12.2 µM (active).
Consider `Cc1ccc2c(c1N)C(=O)c1ccccc1C2=O`, for which the Potency result in assay [1], in [2], in assay [3], in assay [16], in assay [4] and in [5] was “inactive” each time. Moreover, the Potency entry in assay [6], in assay [9], in assay [11], in [12], in assay [13] and in assay [14] was “inactive” throughout. Further, the call in assay [20], in assay [8] and in assay [15] was inactive.
As for `O=P(Oc1ccccc1)(Oc1ccccc1)Oc1ccccc1`, the Potency in assay [1] was 24.4 µM (active). The Potency result in assay [2], in assay [3], in assay [16], in assay [5], in [6] and in assay [9] was “inactive” in each case. The Potency result in assay [11], in assay [12] and in [14] was “inactive” each time. For the same compound, the compound was called inactive in assay [20], in assay [17], in [18], in [8], in [10] and in assay [15].
